Assay [1] can be described thus: UKN4_HCS_LUHMES_neurite_outgrowth: University of Konstanz (UKN) Leist Lab Neurite Outgrowth Assay in human LUHMES cells (UKN4) (AID 2284206). The note with it: actives raise or lower the signal. Put shortly: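 LUHMES neuronal precursors differentiated 2 days, replated without cAMP/GDNF, then exposed to chemicals for 24 h. Neurite area imaged by high-content microscopy after calcein-AM staining; Hoechst H-33342 marks viability. Bidirectional fit versus DMSO.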

The nature of assay [2]: UKN4_HCS_LUHMES_cell_viability: Viability Assessment in the University of Konstanz (UKN) Leist Lab Neurite Outgrowth Assay in human LUHMES cells (UKN4) (AID 2284232). Put shortly: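 LUHMES cells differentiated 2 days, replated without cAMP/GDNF, then exposed to compounds for 24 h from attachment. Viability read by high-content fluorescence imaging after 30 min live-staining with H-33342 and calcein-AM; bidirectional fit relative to DMSO baseline.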

The nature of assay [3]: UKN2_HCS_IMR90_cell_viability: Viability Assessment in the University of Konstanz (UKN) Leist Lab Neural Crest Cell Migration Assay in human induced IMR90 Pluripotent Stem Cells (UKN2) (AID 2284233).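 Note: viability of neural crest cells differentiated from IMR90 iPSC measured by calcein-AM fluorescence imaging; cells exposed to compound for 24 h after a 24 h migration phase.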 A digest of the protocol:
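Human IMR90-derived neural crest cells were allowed to migrate for 24 h into a cell-free zone, then exposed to test chemicals for 24 h. Calcein-AM and Hoechst staining with high-content imaging gave viability, analysed against DMSO baseline.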

In assay [4] the target is human AMP-activated Protein Kinase, alpha 1 (AMPKa1), PRKAA1 (gene 5562) (UniProt Q13131). Kind of assay: NVS_ENZ_hAMPKa1: NovaScreen (NVS) Enzymatic Assay for human AMP-activated Protein Kinase, alpha 1 (AMPKa1) (AID 2283130; active = hit-call score of the fitted dose curve at least 0.9, where 1 is the maximum). A digest of the protocol:
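Recombinant human AMPKα1 activity was measured cell-free by fluorescent substrate conversion with electrophoretic mobility-shift separation, 1 h after dosing. Duplicate single-point screening was at 25 uM; actives (≥30% inhibition) were retested in concentration-response up to 50 uM.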

Assay [5] deals with human AKT serine/threonine Kinase 1 (AKT1), AKT1 (gene 207) (UniProt P31749). Kind of assay: NVS_ENZ_hAKT1: NovaScreen (NVS) Enzymatic Assay for human AKT serine/threonine Kinase 1 (AKT1) (AID 2283138; active = hit-call score of the fitted dose curve at least 0.9, where 1 is the maximum). Put shortly: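 Cell-free recombinant enzyme with substrate; activity read by fluorescence intensity after electrophoretic mobility shift separating substrate from product, 1 h after dosing. Single-concentration duplicates at 25 uM, then singleton concentration-response up to 50 uM; loss of signal versus DMSO.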

Assay [6] addresses human Casein Kinase 1-delta (CK1D), CSNK1D (gene 1453) (UniProt P48730). Kind of assay: NVS_ENZ_hCK1D: NovaScreen (NVS) Enzymatic Assay for human Casein Kinase 1-delta (CK1D) (AID 2283148; active = hit-call score of the fitted dose curve at least 0.9, where 1 is the maximum). Put shortly:
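Recombinant human CK1-delta, cell-free; fluorescent substrate with electrophoretic mobility-shift separation of product, read 1 h after dosing. Single 25 uM duplicate screen, then concentration-response up to 50 uM; loss of signal vs DMSO.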

Assay [7] deals with human Colony Stimulating Factor 1 Receptor (CSF1R), CSF1R (gene 1436) (UniProt P07333). The assay can be described thus: NVS_ENZ_hCSF1R: NovaScreen (NVS) Enzymatic Assay for human Colony Stimulating Factor 1 Receptor (CSF1R) (AID 2283150; active = hit-call score of the fitted dose curve at least 0.9, where 1 is the maximum). A digest of the protocol:
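Cell-free recombinant human CSF1R kinase with fluorescent substrate, product separated by electrophoretic mobility shift; read 1 h after dosing. Primary screen at 25 uM in duplicate, actives then in concentration-response up to 50 uM, relative to DMSO.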

For assay [8], the target named is human FYN Proto-Oncogene, Src family Tyrosine Kinase (Fyn), FYN (gene 2534) (UniProt P06241). The assay can be described thus: NVS_ENZ_hFyn: NovaScreen (NVS) Enzymatic Assay for human FYN Proto-Oncogene, Src family Tyrosine Kinase (Fyn) (AID 2283161; active = hit-call score of the fitted dose curve at least 0.9, where 1 is the maximum). A digest of the protocol:
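Recombinant enzyme with fluorescent substrate, product separated by electrophoretic mobility shift; read 1 h after dosing. Duplicate 25 uM single-point screen, actives retested in concentration series; loss of signal vs DMSO.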

For assay [9], the target named is Tyrosine-protein phosphatase non-receptor type 11 (Homo sapiens) (UniProt Q06124). The assay can be described thus: NVS_ENZ_hPTPN11: NovaScreen (NVS) Enzymatic Assay for human Protein Tyrosine Phosphatase Non-receptor Type 11 (PTPN11) (AID 2283202; active = hit-call score of the fitted dose curve at least 0.9, where 1 is the maximum). A digest of the protocol: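 Recombinant human PTPN11 activity on a fluorescent substrate, with substrate/product separated by electrophoretic mobility shift; read 0.5 h after dosing, loss of signal vs DMSO. Duplicate 25 uM screen, then concentration-response up to 50 uM.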

The target in assay [10] is Tyrosine-protein phosphatase non-receptor type 13 (Homo sapiens) (UniProt Q12923). Kind of assay: NVS_ENZ_hPTPN13: NovaScreen (NVS) Enzymatic Assay for human Protein Tyrosine Phosphatase Non-receptor Type 13 (PTPN13) (AID 2283205; active = hit-call score of the fitted dose curve at least 0.9, where 1 is the maximum). A digest of the protocol:
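Cell-free assay of recombinant human PTPN13 with a fluorescent substrate, product separated by electrophoretic mobility shift and read 0.5 h after dosing. Primary screen at 25 uM in duplicate, then concentration-response up to 50 uM. Loss of signal fitted against DMSO.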

In assay [11] the target is human Vascular Endothelial Growth Factor Receptor 2 (VEGFR2), KDR (gene 3791) (UniProt P35968). The assay can be described thus: NVS_ENZ_hVEGFR2: NovaScreen (NVS) Enzymatic Assay for human Vascular Endothelial Growth Factor Receptor 2 (VEGFR2) (AID 2283230; active = hit-call score of the fitted dose curve at least 0.9, where 1 is the maximum). A digest of the protocol: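 Cell-free recombinant VEGFR2 kinase, fluorescent substrate with electrophoretic mobility-shift separation; read 1 h after dosing. Screened at 25 uM in duplicate, hits to concentration-response up to 50 uM; loss-of-signal versus DMSO.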

Assay [12] deals with rat Constitutive Nitric Oxide Synthase (CNOS), Nos1 (gene 24598) (UniProt P29476). The assay can be described thus: NVS_ENZ_rCNOS: NovaScreen (NVS) Enzymatic Assay for rat Constitutive Nitric Oxide Synthase (CNOS) (AID 2283236; active = hit-call score of the fitted dose curve at least 0.9, where 1 is the maximum). A digest of the protocol:
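Enzyme activity in rat brain membrane preparation, read 1 h after dosing by filter-based radiometric scintillation counting. Primary screen in duplicate at 25 uM; actives (e.g., ≥30% inhibition) then run in concentration-response up to 50 uM.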

Assay [13] addresses rat Neonicotinoid receptor (NNR), Chrna7 (gene 25302) (UniProt Q05941). The assay can be described thus: NVS_LGIC_rNNR_BungSens: NovaScreen (NVS) Ligand-Gated Ion Channel Assay for rat Neonicotinoid receptor (NNR) (AID 2283315; active = hit-call score of the fitted dose curve at least 0.9, where 1 is the maximum). A digest of the protocol: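 Radioligand displacement binding on rat cortical membranes, 2.5 h incubation, filtration and scintillation counting. Loss of specific binding fitted relative to DMSO.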

For assay [14], the target named is Sodium channel protein type 1 subunit alpha (Rattus norvegicus) (UniProt P04774). The assay can be described thus: NVS_IC_rNaCh_site2: NovaScreen (NVS) Ion Channel Assay for rat Sodium Channel, Site 2 (NaCh) (AID 2283322; active = hit-call score of the fitted dose curve at least 0.9, where 1 is the maximum;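 note: hit means loss of radioligand binding signal relative to DMSO so AC50 marks displacement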). A digest of the protocol:
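Membranes: rat forebrain. Format: competitive radioligand displacement, filter separation, scintillation readout, 1 h exposure. Primary screen in duplicate at 25 uM; actives retested in concentration series.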

Read-out in assay [15]: Monokine induced gamma interferon (MIG), CXCL9 (gene 4283)
The assay can be described thus: BSK_KF3CT_MIG: BioMAP Diversity Plus: KF3CT Assay for Monokine induced gamma interferon (MIG) Biomarker Activity (AID 2284248). The following applies: primary human keratinocytes with fibroblasts. A digest of the protocol:
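ELISA read-out of MIG after 24 h chemical exposure of human skin primary co-culture (keratinocytes, foreskin fibroblasts). Gain of signal relative to DMSO negative control was analysed.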

Read-out in assay [16]: Collagen I, COL1A1 (gene 1277)
The assay can be described thus: BSK_hDFCGF_CollagenI: BioMAP Diversity Plus: hDFCGF Assay for Collagen I Biomarker Activity (AID 2284250). The following applies: primary human foreskin fibroblasts. A digest of the protocol:
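Primary human foreskin fibroblasts (hDFCGF system) exposed to chemical for 24 h; Collagen I measured by ELISA. Activity fitted in the positive direction relative to DMSO baseline, with SRB total-protein staining in parallel cultures for overt cytotoxicity.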

Read-out in assay [17]: Interferon-inducible T-cell alpha chemoattractant (ITAC), CXCL11 (gene 6373)
Kind of assay: BSK_hDFCGF_ITAC: BioMAP Diversity Plus: hDFCGF Assay for Interferon-inducible T-cell alpha chemoattractant (ITAC) Biomarker Activity (AID 2284251). The note with it: primary human foreskin fibroblasts. Put shortly: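 Fibroblasts (human foreskin, primary) are treated with chemical, cultured 24 h, then assayed for I-TAC by ELISA. Overt toxicity is checked in parallel cultures by sulforhodamine B staining of total protein at the same time point.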

Read-out in assay [18]: Plasminogen activator inhibitor-1 (PAI1), SERPINE1 (gene 5054)
Kind of assay: BSK_KF3CT_PAI1: BioMAP Diversity Plus: KF3CT Assay for Plasminogen activator inhibitor-1 (PAI1) Biomarker Activity (AID 2284252). The following applies: primary human keratinocytes with fibroblasts. Put shortly:
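Human primary keratinocyte/foreskin fibroblast co-culture was dosed with compound and sampled at 24 h. PAI-1 was quantified by ELISA, with activity fitted in the positive direction relative to DMSO vehicle as baseline.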

Read-out in assay [19]: Interleukin-8 (IL8), CXCL8 (gene 3576)
The assay can be described thus: BSK_KF3CT_IL8: BioMAP Diversity Plus: KF3CT Assay for Interleukin-8 (IL8) Biomarker Activity (AID 2284254). The note with it: primary human keratinocytes with fibroblasts. A digest of the protocol: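 IL-8 read-out: ELISA, 24 h post-dose, human skin primary co-culture (keratinocytes + foreskin fibroblasts). DMSO = baseline; positive-direction fit.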

Read-out in assay [20]: Intercellular Adhesion Molecule 1 (ICAM1), ICAM1 (gene 3383)
The assay can be described thus: BSK_BE3C_ICAM1: BioMAP Diversity Plus: BE3C Assay for Intercellular Adhesion Molecule 1 (ICAM1) Biomarker Activity (AID 2284278).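 Note: cell-surface ICAM-1 protein level quantified by ELISA.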 The note with it: primary human bronchial epithelial cells. A digest of the protocol:
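Primary human bronchial epithelial cells were exposed to compound for 24 h, after which cell-surface ICAM-1 was quantified by ELISA. Activity was fitted in the gain-of-signal direction against DMSO as negative control and baseline.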

Results filed as inconclusive are left out. Activity calls are given as the source filed them. Rule for the calls, unless noted: active = hit-call score of the fitted dose curve at least 0.9, where 1 is the maximum; inactive = score below 0.9.

rat Neonicotinoid receptor (NNR), Chrna7 (gene 25302), sequence (Q05941 whole entry, looked up): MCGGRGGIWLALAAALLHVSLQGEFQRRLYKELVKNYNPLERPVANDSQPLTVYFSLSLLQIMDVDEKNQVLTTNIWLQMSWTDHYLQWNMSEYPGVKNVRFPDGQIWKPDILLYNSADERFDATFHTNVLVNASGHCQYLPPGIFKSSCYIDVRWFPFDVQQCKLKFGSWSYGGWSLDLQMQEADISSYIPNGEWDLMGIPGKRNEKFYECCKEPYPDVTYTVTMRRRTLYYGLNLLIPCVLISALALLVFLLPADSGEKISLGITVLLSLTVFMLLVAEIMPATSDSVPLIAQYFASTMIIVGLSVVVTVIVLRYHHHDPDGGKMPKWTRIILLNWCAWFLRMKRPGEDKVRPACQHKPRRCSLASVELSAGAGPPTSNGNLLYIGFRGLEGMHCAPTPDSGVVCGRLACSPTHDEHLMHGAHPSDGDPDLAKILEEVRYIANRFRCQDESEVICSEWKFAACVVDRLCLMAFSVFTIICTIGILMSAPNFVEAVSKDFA
human AMP-activated Protein Kinase, alpha 1 (AMPKa1), PRKAA1 (gene 5562), sequence (Q13131 whole entry, looked up): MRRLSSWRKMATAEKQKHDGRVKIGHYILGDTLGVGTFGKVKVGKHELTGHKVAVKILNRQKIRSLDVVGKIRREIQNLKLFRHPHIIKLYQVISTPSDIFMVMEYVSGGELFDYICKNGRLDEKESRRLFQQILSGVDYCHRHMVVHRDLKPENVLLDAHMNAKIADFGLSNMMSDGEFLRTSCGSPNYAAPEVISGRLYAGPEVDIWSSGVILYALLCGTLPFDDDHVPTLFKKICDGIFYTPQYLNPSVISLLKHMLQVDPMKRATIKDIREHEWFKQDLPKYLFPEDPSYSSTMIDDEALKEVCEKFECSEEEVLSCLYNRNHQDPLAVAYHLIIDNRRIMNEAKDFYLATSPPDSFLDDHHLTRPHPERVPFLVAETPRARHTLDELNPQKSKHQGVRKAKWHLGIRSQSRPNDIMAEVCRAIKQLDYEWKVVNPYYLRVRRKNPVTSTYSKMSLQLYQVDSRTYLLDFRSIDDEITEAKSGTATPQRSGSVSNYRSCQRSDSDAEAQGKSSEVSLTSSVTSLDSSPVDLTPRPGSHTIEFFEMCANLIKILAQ
human Vascular Endothelial Growth Factor Receptor 2 (VEGFR2), KDR (gene 3791), sequence (P35968 whole entry, looked up): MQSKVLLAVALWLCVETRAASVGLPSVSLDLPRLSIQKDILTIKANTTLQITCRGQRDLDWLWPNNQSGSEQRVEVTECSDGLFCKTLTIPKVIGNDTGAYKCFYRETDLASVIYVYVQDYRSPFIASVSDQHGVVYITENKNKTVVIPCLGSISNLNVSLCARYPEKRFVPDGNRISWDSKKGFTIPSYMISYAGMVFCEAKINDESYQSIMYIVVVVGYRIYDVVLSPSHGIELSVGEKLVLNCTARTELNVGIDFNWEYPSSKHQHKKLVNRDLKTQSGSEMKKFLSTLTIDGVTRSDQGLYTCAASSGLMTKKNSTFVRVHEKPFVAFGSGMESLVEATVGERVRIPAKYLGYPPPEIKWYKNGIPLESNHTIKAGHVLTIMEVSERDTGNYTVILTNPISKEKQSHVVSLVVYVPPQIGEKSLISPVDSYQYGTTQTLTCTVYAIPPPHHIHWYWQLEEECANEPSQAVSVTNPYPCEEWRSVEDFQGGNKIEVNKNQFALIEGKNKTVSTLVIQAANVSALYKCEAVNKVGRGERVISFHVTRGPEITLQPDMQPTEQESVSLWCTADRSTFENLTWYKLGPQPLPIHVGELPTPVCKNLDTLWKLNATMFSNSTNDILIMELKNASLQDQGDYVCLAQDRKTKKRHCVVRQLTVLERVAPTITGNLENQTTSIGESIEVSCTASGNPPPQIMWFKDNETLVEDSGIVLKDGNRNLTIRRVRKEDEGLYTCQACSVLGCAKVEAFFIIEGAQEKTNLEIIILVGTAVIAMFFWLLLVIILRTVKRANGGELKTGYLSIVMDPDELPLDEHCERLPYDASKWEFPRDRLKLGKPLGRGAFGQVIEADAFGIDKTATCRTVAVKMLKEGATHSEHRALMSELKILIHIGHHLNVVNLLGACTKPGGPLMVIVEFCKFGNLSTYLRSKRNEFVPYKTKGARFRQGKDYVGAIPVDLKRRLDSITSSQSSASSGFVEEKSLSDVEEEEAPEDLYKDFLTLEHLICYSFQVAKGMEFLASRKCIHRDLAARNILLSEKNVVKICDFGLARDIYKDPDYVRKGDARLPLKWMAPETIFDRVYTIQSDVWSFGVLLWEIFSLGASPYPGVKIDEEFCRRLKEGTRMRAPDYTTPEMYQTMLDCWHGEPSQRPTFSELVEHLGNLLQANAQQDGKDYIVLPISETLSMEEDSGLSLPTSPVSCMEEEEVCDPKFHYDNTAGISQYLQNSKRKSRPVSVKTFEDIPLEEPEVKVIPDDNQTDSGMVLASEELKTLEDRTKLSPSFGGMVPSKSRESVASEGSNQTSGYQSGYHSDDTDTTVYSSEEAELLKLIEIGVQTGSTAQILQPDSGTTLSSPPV
human FYN Proto-Oncogene, Src family Tyrosine Kinase (Fyn), FYN (gene 2534), sequence (P06241 whole entry, looked up): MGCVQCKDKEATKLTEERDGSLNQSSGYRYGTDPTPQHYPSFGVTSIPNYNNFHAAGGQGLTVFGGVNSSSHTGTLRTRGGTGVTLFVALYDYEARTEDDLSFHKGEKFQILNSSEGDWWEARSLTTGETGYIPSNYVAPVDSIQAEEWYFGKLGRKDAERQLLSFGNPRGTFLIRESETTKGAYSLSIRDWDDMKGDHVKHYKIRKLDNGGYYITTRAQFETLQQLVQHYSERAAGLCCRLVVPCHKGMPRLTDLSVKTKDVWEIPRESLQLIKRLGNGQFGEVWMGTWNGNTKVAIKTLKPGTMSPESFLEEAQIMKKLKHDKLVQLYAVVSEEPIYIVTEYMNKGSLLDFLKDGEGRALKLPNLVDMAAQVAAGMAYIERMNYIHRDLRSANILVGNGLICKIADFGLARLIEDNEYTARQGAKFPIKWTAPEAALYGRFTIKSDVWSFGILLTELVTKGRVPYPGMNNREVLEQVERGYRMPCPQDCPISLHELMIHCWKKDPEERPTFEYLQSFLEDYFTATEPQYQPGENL
human Casein Kinase 1-delta (CK1D), CSNK1D (gene 1453), sequence (P48730 whole entry, looked up): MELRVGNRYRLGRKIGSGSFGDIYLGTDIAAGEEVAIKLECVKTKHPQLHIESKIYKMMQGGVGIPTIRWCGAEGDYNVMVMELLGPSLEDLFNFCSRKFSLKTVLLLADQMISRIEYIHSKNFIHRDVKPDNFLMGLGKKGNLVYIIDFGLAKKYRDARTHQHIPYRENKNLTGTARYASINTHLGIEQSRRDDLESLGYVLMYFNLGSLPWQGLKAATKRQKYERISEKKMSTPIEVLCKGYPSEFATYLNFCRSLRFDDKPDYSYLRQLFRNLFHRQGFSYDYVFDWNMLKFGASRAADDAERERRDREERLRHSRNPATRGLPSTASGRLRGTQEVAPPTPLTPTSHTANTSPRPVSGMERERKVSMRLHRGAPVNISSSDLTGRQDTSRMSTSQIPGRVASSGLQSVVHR
Tyrosine-protein phosphatase non-receptor type 11 (Homo sapiens), sequence (Q06124 whole entry, looked up): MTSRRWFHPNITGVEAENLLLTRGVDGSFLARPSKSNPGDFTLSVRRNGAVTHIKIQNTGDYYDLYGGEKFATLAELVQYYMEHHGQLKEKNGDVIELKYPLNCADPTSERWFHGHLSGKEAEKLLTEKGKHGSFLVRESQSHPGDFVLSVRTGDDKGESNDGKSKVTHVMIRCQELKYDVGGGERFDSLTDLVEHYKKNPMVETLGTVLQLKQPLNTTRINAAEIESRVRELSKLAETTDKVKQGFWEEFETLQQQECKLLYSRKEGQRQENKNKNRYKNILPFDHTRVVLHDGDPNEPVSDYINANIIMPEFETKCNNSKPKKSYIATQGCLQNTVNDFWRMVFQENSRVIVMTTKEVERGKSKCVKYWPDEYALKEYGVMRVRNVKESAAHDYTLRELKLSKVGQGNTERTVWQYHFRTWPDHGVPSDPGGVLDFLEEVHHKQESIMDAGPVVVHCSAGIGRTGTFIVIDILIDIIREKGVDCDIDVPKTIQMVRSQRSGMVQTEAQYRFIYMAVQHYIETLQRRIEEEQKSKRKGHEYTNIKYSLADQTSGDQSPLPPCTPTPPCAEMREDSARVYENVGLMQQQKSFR
human Colony Stimulating Factor 1 Receptor (CSF1R), CSF1R (gene 1436), sequence (P07333 whole entry, looked up): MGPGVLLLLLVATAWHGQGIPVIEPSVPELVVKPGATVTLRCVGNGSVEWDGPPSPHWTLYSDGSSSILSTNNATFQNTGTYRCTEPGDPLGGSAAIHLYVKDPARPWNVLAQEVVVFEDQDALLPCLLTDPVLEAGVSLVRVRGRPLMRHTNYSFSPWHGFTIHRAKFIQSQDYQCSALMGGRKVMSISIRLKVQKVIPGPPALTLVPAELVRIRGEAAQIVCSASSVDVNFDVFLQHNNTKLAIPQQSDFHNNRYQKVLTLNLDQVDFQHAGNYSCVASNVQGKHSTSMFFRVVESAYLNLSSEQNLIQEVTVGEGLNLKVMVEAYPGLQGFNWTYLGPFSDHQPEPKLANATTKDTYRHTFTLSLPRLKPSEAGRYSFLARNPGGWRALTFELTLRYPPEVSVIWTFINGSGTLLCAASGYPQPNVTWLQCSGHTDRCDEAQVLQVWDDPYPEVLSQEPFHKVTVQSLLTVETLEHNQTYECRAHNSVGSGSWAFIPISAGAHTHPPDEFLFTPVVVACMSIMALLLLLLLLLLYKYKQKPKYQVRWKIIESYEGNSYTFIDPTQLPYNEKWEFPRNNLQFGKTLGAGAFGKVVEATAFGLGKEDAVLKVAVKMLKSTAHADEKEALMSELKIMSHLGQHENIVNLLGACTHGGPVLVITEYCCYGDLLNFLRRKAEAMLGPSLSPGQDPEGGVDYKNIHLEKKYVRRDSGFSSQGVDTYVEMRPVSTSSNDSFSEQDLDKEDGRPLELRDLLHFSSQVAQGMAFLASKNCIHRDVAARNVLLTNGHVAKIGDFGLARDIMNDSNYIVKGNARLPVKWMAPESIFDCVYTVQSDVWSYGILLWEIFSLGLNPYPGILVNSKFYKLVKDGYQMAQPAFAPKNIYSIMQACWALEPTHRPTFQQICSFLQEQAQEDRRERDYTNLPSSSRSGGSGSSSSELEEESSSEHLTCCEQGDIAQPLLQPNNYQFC

Turning to `CC1(C)[C@H](C(=O)O[C@H](C#N)c2cccc(Oc3ccccc3)c2)[C@@H]1C=C(Br)Br`, the call in [1], in assay [2] and in assay [3] was inactive.

As for `O=[N+]([O-])c1ccc(Cl)cc1`, the result in [4], in assay [5], in assay [6], in [7], in assay [8] and in assay [9] was inactive. In addition, the result in assay [10], in assay [11] and in [12] was inactive.

In general, AC50 refers to the midpoint of the concentration-response curve, whichever way the signal moves. For the molecule `CCc1cc(C)cc(CC)c1-c1c(OC(=O)C(C)(C)C)n2n(c1=O)CCOCC2`, the half-maximal activity concentration (AC50) in assay [13] is 6.11 µM (active). Also, in assay [14], the outcome was inactive.

With `COc1ccc(CO)cc1`, the result in assay [15], in [16], in [17], in assay [18], in [19] and in [20] was inactive.
